UCHL1 block – blocks human UCHL1 ubiquitin-rhodamine cleavage. purified UCHL1, Ub-rhodamine cleavage fluorescence. AID 1645859. P09936. inhibition, % at 20 µM. 0.2% of 47,000 active
USP10 block – inhibitors of human USP10 deubiquitinase | Q14694 | purified USP10, Ub-rhodamine fluorescence, 60 min | inhibition, % at 20 µM | 1.1% of 47,000 active | AID 1645856
Target sequence (Q14694 whole entry, looked up): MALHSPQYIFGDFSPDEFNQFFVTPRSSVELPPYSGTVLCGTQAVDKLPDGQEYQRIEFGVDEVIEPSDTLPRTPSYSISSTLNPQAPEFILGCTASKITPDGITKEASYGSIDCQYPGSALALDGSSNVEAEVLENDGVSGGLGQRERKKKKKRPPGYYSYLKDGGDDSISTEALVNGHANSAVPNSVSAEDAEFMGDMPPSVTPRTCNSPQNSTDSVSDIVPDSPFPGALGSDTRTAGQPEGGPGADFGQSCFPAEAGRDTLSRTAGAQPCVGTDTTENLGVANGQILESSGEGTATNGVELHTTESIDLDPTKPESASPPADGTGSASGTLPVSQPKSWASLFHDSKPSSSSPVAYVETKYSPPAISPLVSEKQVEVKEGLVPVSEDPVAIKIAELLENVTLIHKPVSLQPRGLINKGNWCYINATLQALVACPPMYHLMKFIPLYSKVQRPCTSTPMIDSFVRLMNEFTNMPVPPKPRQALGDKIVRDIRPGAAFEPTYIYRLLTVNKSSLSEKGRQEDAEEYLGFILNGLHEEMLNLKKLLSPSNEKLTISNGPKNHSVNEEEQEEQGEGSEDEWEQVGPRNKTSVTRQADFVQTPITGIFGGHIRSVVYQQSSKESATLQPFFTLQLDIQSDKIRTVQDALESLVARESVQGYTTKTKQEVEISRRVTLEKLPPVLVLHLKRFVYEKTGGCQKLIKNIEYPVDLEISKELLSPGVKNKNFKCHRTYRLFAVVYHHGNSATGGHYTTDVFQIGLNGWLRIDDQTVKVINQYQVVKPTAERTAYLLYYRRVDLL
USP7 block – blocks human USP7 ubiquitin-rhodamine cleavage; Q93009; purified USP7, Ub-rhodamine cleavage fluorescence; inhibition, % at 20 µM; 0.3% of 47,000 active; AID 1645854
USP28 inh – human USP28 deubiquitinase inhibition; Q96RU2; purified USP28, Ub-rhodamine cleavage fluorescence, 30 min; inhibition, % at 25 µM; 3% of 47,000 active
OTUD3 block – inhibitors of human OTUD3 deubiquitinase; purified OTUD3, Ub-rhodamine fluorescence, 2 h; inhibition, % at 25 µM; Q5T2D3; 0.7% of 47,000 active
Starred values were filed as active, the others as inactive; · = no result shown. The list is not random: actives were taken first. Their share in the collection is about 4.2%. Cut-off read from the data, not from the text of the source: active = inhibition above about 30%; inactive = the rest.

SMILES	UCHL1 block	USP10 block	USP7 block	USP28 inh	OTUD3 block
Cc1cc(C)cc(N(CCC(=O)Nc2ccc(N3CCOCC3)cc2)S(=O)(=O)c2ccc(Cl)cc2)c1	3.7	10.4	9.1	13.3	34.7*
COc1ccc(N2CCN(C(=O)c3nnn(-c4ccc(OC)cc4)n3)CC2)cc1	5.0	6.2	3.6	17.1	15.4
COc1cc(OC)cc(C(=O)Nc2cccc(N3CCCC3=O)c2)c1	-2.5	-0.4	-3.7	28.7	-0.8
CCc1cc(OCC(=O)NC(c2ccccc2)c2ccccc2)ccc1Cl	8.5	11.2	8.2	4.2	5.8
CC(NC(=O)CSc1nc2ccccc2[nH]1)c1ccc2c(c1)OCO2 (stereo not given)	-1.1	-3.3	-0.9	1.8	-0.4
CCN(CC)C(=O)c1sc(NC(=O)c2cc(-c3ccccc3Cl)nc3ccccc23)c(C(N)=O)c1C	4.9	44.0*	7.8	4.5	-14.2
CCc1noc(C)c1C(=O)OC(C)C(=O)c1[nH]c(C)c(C(=O)OC)c1C (stereo not given)	2.2	-1.0	1.8	13.9	8.3
NC(=O)c1ccc(NC(=O)c2cnn(Cc3ccccc3)c2)cc1	0.2	-2.6	-0.3	8.4	6.8
CCCCC/C=C/C=C/C=C/c1c(O)ccc(O)c1C=O	-0.4	3.2	1.5	1.3	6.5
Cc1cccc(NC(=O)Nc2ccc(C)n(CC(=O)Nc3ccccc3)c2=O)c1	-2.5	13.1	4.2	40.3*	-16.3
COc1ccc(NC(=O)Cn2cnc(NC(=O)c3ccccc3)n2)cc1	-0.9	-14.2	0.2	9.5	0.3
Cn1c(SCC(=O)Nc2ccc3c(c2)OCCO3)nnc1C(F)(F)F	-2.1	0.5	3.5	9.6	0.2
O=C(NNS(=O)(=O)c1ccc(F)cc1)C1CCN(S(=O)(=O)c2ccccc2)CC1	0.9	1.3	2.6	31.0*	7.3
Cc1cccc(-c2c(NC(=O)c3ccc(Cl)cc3Cl)n(C)c3ccccc3c2=O)c1	1.9	0.6	4.6	9.4	10.3
CCC(=O)N1CC[C@@H]2Oc3ccccc3S(=O)(=O)N(CC(C)C)[C@H]2CC1	3.4	-0.6	-5.3	6.1	10.9
CCN1C(SCc2ccccc2F)=NS(=O)(=O)c2ccccc21	4.2	-13.6	-12.3	74.2*	8.0
O=C1CC(C(=O)Nc2ccc3c(c2)OCO3)n2nc(SCc3ccccc3)nc2N1 (stereo not given)	5.1	33.1*	12.3	10.8	8.7
CCC[C@H]1O[C@@H]2CC(=O)O[C@@H]2C2=C1C(=O)c1c(O)cccc1C2=O	14.3	-14.2	-39.7	54.1*	51.5*
NS(=O)(=O)c1ccc(NC(=O)COC(=O)c2sc3cc(F)ccc3c2Cl)cc1	2.4	25.1	15.1	34.0*	15.3
Cc1cccc(CNC(=O)Cn2c(=O)c(C)nc3cc(C)c(C)cc32)c1	1.6	3.2	-0.2	-6.7	-11.1
Cc1ccc2cc(-c3noc(CCC(=O)NC4CCCC4)n3)c(=O)[nH]c2c1	8.8	46.6*	41.0*	-4.9	13.2
O=S(=O)(c1ccccc1)c1cnc(-c2ccccc2)nc1Oc1ccc(F)cc1F	0.3	1.7	8.5	13.3	-3.4
COc1cccc(NC(=O)C2CCC(CNS(=O)(=O)c3ccc4c(c3)C(C)(C)C(=O)N4C)CC2)c1 (stereo not given)	0.5	2.5	1.0	75.8*	-7.4
O=C(NCc1ccco1)c1ccc(Cn2c(=O)c3sccc3n(Cc3cc(=O)n4ccccc4n3)c2=O)cc1	9.2	12.6	4.3	50.0*	17.0
Cc1c(CC(=O)Nc2nn[nH]n2)c(=O)oc2cc3c(cc12)CCC1(CCCCC1)O3	0.1	21.3	-30.7	20.7	6.3
SMILES	UCHL1 block	USP10 block	USP7 block	USP28 inh	OTUD3 block
CCOc1ccc(Nc2cc(C(=O)NCc3ccc(C)cc3)c3ccccc3n2)cc1	2.1	10.6	8.1	·	1.3
CCc1cc2c3c([nH]c2cc1S(=O)(=O)NCc1ccccc1)CCCC3=O	2.2	3.9	-2.7	10.6	-9.4
Cc1cc(NC(=O)CSc2nnc(CNC(=O)COc3ccc(Cl)cc3)o2)no1	-3.0	2.7	0.3	0.5	1.2
COc1cccc(NC(=O)C2CCN(C(=O)c3cc(-c4cccnc4)n[nH]3)CC2)c1	3.9	1.7	2.1	56.8*	2.1
Cc1ccc(NC(=O)CCC(=O)Nc2ccc3nc(N4CCCCC4)cc(C)c3c2)c(Br)c1	8.6	1.4	2.6	17.6	10.3
Cn1ccc2c(cc(C(=O)NCCC3=CCCCC3)n2C)c1=O	0.3	-1.3	-0.6	55.3*	15.5
COC(=O)c1c(-c2c(Cl)cccc2Cl)noc1/C=C/Nc1ccc(C(=O)O)cc1	-8.3	-2.2	10.1	30.8*	1.8
O=C(CCC(=O)N1CCC(C(=O)N2CCCCC2)CC1)Nc1ccc(Oc2ccccc2)cc1	-3.9	-3.6	-11.8	5.9	-4.0
CS(=O)(=O)N1CCN(c2ccccc2NC(=O)COc2ccc(Br)cc2)CC1	8.9	72.0*	63.4*	·	-0.5
CCCN1Cc2cccc(C(=O)NCc3ccc4c(c3)OCO4)c2C1=O	2.8	-2.6	2.9	35.3*	10.6
CS(=O)(=O)c1cccc(-c2nnc(NC(=O)c3ccc(Cc4ccccc4)cc3)o2)c1	7.9	40.7*	12.3	18.9	13.4
Cc1noc(-c2cccc(=O)n2CC(=O)Nc2ccc(C)c(C)c2)n1	2.0	2.8	-9.0	6.8	5.0
O=c1c2cc(-c3ccccc3)sc2n(Cc2ccc(F)cc2)c(=O)n1-c1ccccc1	-1.1	3.1	0.4	-3.0	-1.7
O=C(CCc1c[nH]c2ccccc12)Nc1ccc(Br)cc1F	7.5	5.5	-16.3	42.3*	16.7
Cc1ccc(NC(=O)c2cnn3c2NC(C(=O)O)=CC3/C=C/c2ccccc2)cc1 (stereo not given)	-164.2	-6.0	-142.4	11.2	2.0
COc1cccc(NC(=O)CCc2nnc3n(CCCOC(C)C)c(=O)c4ccccc4n23)c1	3.7	4.0	·	69.9*	36.6*
Cc1ccc(-c2nc(NC(=O)COc3ccc(Cl)cc3)no2)cc1	27.8	65.1*	63.5*	89.1*	-1.1
CCOC(=O)c1csc(NC(=O)c2cc(-c3ccccc3)nc3ccccc23)n1	7.2	7.1	-1.1	5.9	6.7
CC(C)(C)n1ncc2c(=O)n(Cc3cccc([N+](=O)[O-])c3)cnc21	2.4	2.1	-29.2	78.9*	1.6
COc1cc(Cn2nnc3ccccc32)cc(Br)c1O	0.3	-0.8	-21.4	38.2*	8.5
O=C(CSc1ccc2ccccc2c1)Nc1ccc2c(c1)OCCCO2	4.0	4.7	1.9	21.4	1.1
Cn1cc2cccc(NC(=O)c3ccc(F)cc3)c2n1	4.9	1.8	-2.0	9.0	-8.6
O=C(c1cnc2oc3ccccc3c2c1)c1ccccc1O	1.3	-1.6	1.0	10.6	5.4
COc1ccc(NC(=O)Cn2c(=O)n(-c3ccc(CC(=O)NCc4ccco4)cc3)c(=O)c3ccccc32)cc1Cl	20.4	60.6*	-0.3	-9.2	9.0
COc1ccc(Cl)cc1NC(=O)c1nc(-c2cn(-c3ccccc3)nn2)no1	8.5	32.3*	-8.8	10.4	11.1
O=C(CSc1nc2ccccc2[nH]1)Nc1ccc2c(c1)OCCO2	14.2	23.7	11.0	45.8*	13.6
NC1=CC(=O)C(Nc2ccccc2O)=CC1=O	6.8	9.5	-7.5	-5.4	-6.6

Screening data from PubChem.
